About 83,000 compounds went through this panel and 20% of them were active in at least one assay; those are over-represented in the sample as a whole.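 Note: values are percent growth. 100 is the growth of untreated cells, values between 100 and 0 indicate rising inhibition; between -100 and 0 indicates cell death.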 Values without a mark were called inactive. The source made the active and inactive calls. How the source made its calls: active means growth percent below 10; inactive means the rest.

In this test the test system is HL-60(TB) leukemia. Put plainly: NCI-60 one-dose screen, 48 h (100 = growth as untreated, 0 = no growth, -100 = all killed). As to conditions: 10 µM unless noted.
As for `COc1ccc(/C(=C/c2ccc3ccccc3c2)c2nn[nH]n2)cc1OC`, the growth is -1.21% (active). To `O=C1/C(=C/c2cn(-c3ccccc3)nc2-c2ccccc2)SC(=S)N1c1ccc(Cl)cc1` belongs 86%; to `COc1cc2nc(-c3ccc(C(F)(F)F)cc3)cc(OCCCN3CCCC3)c2cc1OC`, 36.9%. Under `N#Cc1c(-c2ccc(Cl)cc2)nc(N=Nc2c(O)[nH]c3ccc(Cl)cc23)nc1N1CCOCC1` stands 104%; under `CO[C@H]1/C=C/O[C@@]2(C)Oc3c(C)c(O)c4c(O)c(c(/C=N/N5C(C)CN(Cc6ccc(C#N)cc6)CC5C)c(O)c4c3C2=O)NC(=O)/C(C)=C\C=C\[C@H](C)[C@H](O)[C@@H](C)[C@@H](O)[C@@H](C)[C@H](OC(C)=O)[C@@H]1C` (stereo not given in full), -37% (active); under `CN1CCN(c2ccc3nc(-c4cc(C(C)(C)C)c(O)c(C(C)(C)C)c4)[nH]c3c2)CC1`, 68.6%. Under `OC1CSSC1Cn1cnc2c(Nc3ccc(F)c(Cl)c3)ncnc21` (stereo not given) stands 45.8%. As for `CCOC(=O)c1ccc[nH]1`, the growth is 79.7%. Under `C=C1C(=O)O[C@H]2[C@H](O)[C@@H](C)CCC/C(C)=C/CC[C@@]3(C)O[C@@H]3C[C@@H]12` stands 92.5%. Take `O=S(=O)(NCCCNc1nccc(-c2c(-c3ccc(O)cc3)nc3sccn23)n1)c1ccc(F)cc1`: the growth is -32.3% (active).

Take `CCOc1ccc(Cc2nccc3cc(OCC)c(OCC)cc23)cc1OCC`: the growth was 10.5%. Under `O=C(NC1CCCC1)c1ccc(N2CCC(NCc3cccc(C(F)(F)F)c3)CC2)cc1` stands 66.5%; under `COc1ccc(Oc2nc(Nc3ccc(N4CCOCC4)nc3)ncc2NC(=O)c2cc(OC)cc(OC)c2)cc1`, 75%. To `COc1cc(C)cc2oc3oc(=N)c(C(=O)c4ccccc4)cc3c(=O)c12` belongs 112%. For the compound `N=C(N)c1ccc(-c2ccc(-c3cccs3)s2)nc1`, the growth is -32.1% (active).

Regarding `CCOC(=O)/C=C/C(=O)[C@H](CC(C)C)NC(=O)[C@H](Cc1ccccc1)NC(=O)OCc1ccccc1`, the growth was 25.9%. To `O=[N+]([O-])c1c(S(=O)(=O)O)cc2cc(S(=O)(=O)O)ccc2c1[N+](=O)[O-]` belongs 108%; to `Nn1c(=O)c(=O)[nH]c2c(cnn2-c2ccccc2)c1=O`, 98.6%; to `COc1ccc(-c2nn(-c3cccc(Cl)c3)cc2-c2cc(-c3ccccc3)nc(N)n2)cc1`, 56.3%.

Take `CCOP(=O)(CCN1CCN(CCCCCOc2cc3c(cc2OC)C(=O)N2CCC[C@H]2C=N3)CC1)OCC`: the growth was 10.9%. Turning to `COc1cc2nc(-c3cnc(N(C)C)nc3)nc(NC3CCN(Cc4ccccc4)CC3)c2cc1OC`, the growth was -52.3% (active).

On to `COc1cc2c(cc1OC)[C@H](C(=O)O)[C@@H](c1ccc(OC(C)C)c(OC)c1)N(C)C2=O`, for which the growth is 94.9%. Regarding `CCCCCCCCCCCCSC1=CC(=O)C=CC1=O`, the growth is -32.3% (active). In the case of `CCCCCSc1ccc2nc(NC(=O)OCCC)sc2c1`, the growth was 5.41% (active).

As for `Fc1ccccc1-c1nc(-c2nc3cc(Cl)c(Cl)cc3[nH]2)c2ccccn12`, the growth was 81.6%. Turning to `C#CC[C@H](N)C(=O)O`, the growth is 99.9% [20 µM].

For the compound `CCCCCN1C(=O)CCC1=O`, the growth is 88.1%. For `COc1c2occc2c(OC)c2c(=O)c(-c3cc(-c4ccc(F)cc4)c(C#N)c(N)n3)c(C)oc12`, the growth was 54.7%.

`CC(=O)OC(C(=O)O)c1ccccc1` (stereo not given): the growth was 3.72% (active).

Consider `Cn1cc(-c2nc(-c3c[nH]c4ncccc34)cs2)c2cccnc21`, for which the growth was 48.1%. To `COc1cccc(CCN2C(=O)CCC3=C2CCC3=O)c1` belongs 99.9%; to `C=C1CC[C@@H](C(=O)OC)Cc2nc(C)ccc21`, 100%. As to `COc1ccc(CNc2c3ccccc3nc3ccccc23)cc1F`, the growth is 12.9%. `N#Cc1ccc(NC(=O)Nc2ccc(Cc3ccc(NC(=O)Nc4ccc(C#N)cc4)cc3)cc2)cc1`: the growth was 22.4%. To `[2H]c1nc(=Nc2cc(NC(=O)C=C)c(N(C)CCN(C)C)cc2OC)[nH]c(-c2cn(C([2H])([2H])[2H])c3ccccc23)c1[2H]` belongs -37.8% (active); to `O=C1/C(=C/N2N=C(c3ccc(Cl)cc3)CC2c2ccccc2O)SC(=S)N1c1cccc(C(F)(F)F)c1` (stereo not given), 52.2%; to `CSc1nc(NCCO)c(C#N)c(-c2cccc([N+](=O)[O-])c2)n1`, 104%. Under `CCN1CCN(CC(=O)Nc2nc3ccc(NCc4ccc(Br)cc4)cc3s2)CC1` stands 20.1%; under `Cc1ccc2c(O)c(O)cc(NC(C)CCCN)c2n1` (stereo not given), 28.3%.

For `Cn1c2ccccc2c2c3c(c4c5ccccc5n(CCCCCC#N)c4c21)C(=O)N(O)C3=O`, the growth is -22.3% (active).

The record behind these values is PubChem BioAssay (NCI).
